Bioassay records as filed in PubChem BioAssay.
nsP2pro inh – CHIKV nsP2 protease inhibition, primary qHTS. Q8JUX6. FRET peptide cleavage, nsP2pro, fluorescence 1 h. Potency, µM (titrated, usually from 24.9 µM), without a hit: at the top dose activity change, negative = inhibition, actives largely listed as inhibitors. 1.1% of 31,000 active. AID 1964107; also: nearly all actives have a fitted effect of over 60% in size
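Enzyme 150 nM, substrate 2.5 uM (both final); Tris-HCl 10 mM pH 8.0 + 0.01% Tween 20; cpd up to 25 uM, 7 pts; 15 min preinc., 1 h RT; fluorescence ex 525/em 598.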
CHIKV nsP2 cell – inhibits CHIKV nsP2 protease in cells | shares compounds with nsP2pro inh | cell-based CHIKV nsP2 protease reporter assay | Potency, µM (titrated, usually from 51.1 µM), inactives show top-dose activity change, negative = inhibition, most hits filed as inhibitors | 10% of 450 active; also: nearly all actives have a fitted effect of over 70% in size
Target sequence (Q8JUX6 220-798 limits assumed): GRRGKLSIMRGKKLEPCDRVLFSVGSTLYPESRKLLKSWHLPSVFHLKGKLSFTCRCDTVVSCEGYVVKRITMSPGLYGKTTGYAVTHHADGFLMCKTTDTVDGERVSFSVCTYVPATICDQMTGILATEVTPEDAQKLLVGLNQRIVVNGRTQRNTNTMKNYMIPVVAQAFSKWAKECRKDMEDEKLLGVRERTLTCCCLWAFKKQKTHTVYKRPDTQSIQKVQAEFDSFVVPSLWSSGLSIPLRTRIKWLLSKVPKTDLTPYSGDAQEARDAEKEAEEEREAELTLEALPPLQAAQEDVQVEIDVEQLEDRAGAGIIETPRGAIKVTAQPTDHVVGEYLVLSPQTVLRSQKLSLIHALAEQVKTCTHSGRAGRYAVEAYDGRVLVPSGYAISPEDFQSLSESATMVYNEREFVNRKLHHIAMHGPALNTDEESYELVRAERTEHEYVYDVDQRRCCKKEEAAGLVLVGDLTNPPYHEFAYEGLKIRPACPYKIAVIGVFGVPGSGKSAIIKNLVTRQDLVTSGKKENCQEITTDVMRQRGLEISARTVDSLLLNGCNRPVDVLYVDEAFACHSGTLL
NSP2 full ctr – inhibits full-length CHIKV NSP2 enzyme; shares compounds with nsP2pro inh; Full-length CHIKV NSP2 protease enzymatic counterscreen; Potency, µM (series often up to 50.7 µM), for inactives: top-dose activity change, negative = inhibition, actives largely listed as inhibitors; 39% of 410 active; AID 1964101; also: nearly all actives have a fitted effect of over 65% in size
Furin counter – inhibits human furin in a CHIKV nsP2 protease selectivity counterscreen. shares compounds with nsP2pro inh. Recombinant human furin enzymatic counterscreen, fluorogenic substrate. Potency, µM (top dose mostly 50.6 µM), for inactives: top-dose activity change, negative = inhibition, hits mostly inhibitors. 6% of 410 active. AID 1964102
nsP2 NS23 pep – selectivity test for CHIKV nsP2 protease inhibitors: endogenous NS2/3 peptide; shares compounds with nsP2pro inh; Purified CHIKV nsP2 protease, endogenous NS2/3 peptide cleavage; Potency, µM (top dose mostly 51 µM), inactives show at the highest dose activity change, negative = inhibition, most hits filed as inhibitors; 34% of 410 active; AID 1964103; also: nearly all actives have a fitted effect of over 55% in size
Papain counter – inhibits papain in a CHIKV nsP2 protease selectivity counterscreen; AID 1964104; 5% of 410 active; shares compounds with nsP2pro inh; purified papain protease activity, enzymatic inhibition; Potency, µM (series often up to 51 µM), without a hit: top-dose activity change, negative = inhibition, hits mostly inhibitors
nsP2pro confirm – confirmation of CHIKV nsP2 protease inhibitors; CHIKV nsP2 protease enzymatic activity, qHTS; 43% of 410 active; AID 1964105; shares compounds with nsP2pro inh; Potency, µM (series often up to 25.5 µM), for the others: at the top dose activity change, negative = inhibition, usual class: inhibitors; also: nearly all actives have a fitted effect of over 75% in size
HCV NS3 counter – inhibits HCV NS3/4A protease in an nsP2pro selectivity counterscreen; HCV NS3/4A protease biochemical counterscreen; shares compounds with nsP2pro inh; AID 1964106; Potency, µM (titrated, usually from 50.9 µM), actives largely listed as inhibitors; 20% of 410 active; also: nearly all actives have a fitted effect of over 55% in size
* = called active by the depositor; i = inactive; u = inconclusive; ! = not active in a repeat; [ ] = remark or other dose. Only a selection was taken, and hits are over-represented in it overall. Calls follow the shape of the full dose curve. % is scaled to controls: 0 for no effect and ±100 for the full control effect; potency is read from the fitted curve at half-maximal effect.

SMILES	nsP2pro inh	others
CC(C)(C)OC(=O)N1CCN(c2ccc(NCc3cnc(-c4ccc(C#N)cc4)s3)cc2)CC1	i
CCOC(=O)c1csc(NC(=O)c2ccncc2NS(=O)(=O)c2ccc(C)cc2)n1	i
Cc1cc(C)nc(NC(=S)N2CCN(c3ccc([N+](=O)[O-])cc3Cl)CC2)c1	-6.2%
COc1cccc2sc(NC(=O)c3ccc4c(c3)OCCN(C3CCC3)C4)nc12	i
CO[C@H]1/C=C\O[C@@]2(C)Oc3c(C)c(O)c4c(O)c(c(/C=N/N5CCN(C6CCCC6)CC5)c(O)c4c3C2=O)NC(=O)/C(C)=C\C=C/[C@H](C)[C@H](O)[C@@H](C)[C@@H](O)[C@@H](C)[C@H](OC(C)=O)[C@@H]1C	5.9%
COc1ccccc1OC1(C(=O)O)CCN(Cc2ccc(-c3ccn[nH]3)o2)CC1	1µM*	CHIKV nsP2 cell=u;NSP2 full ctr=u;Furin counter=-8.0%;nsP2 NS23 pep=0.3%;Papain counter=-2.7%;nsP2pro confirm=-23.4%;HCV NS3 counter=i
O=[N+]([O-])c1ccc(O/N=[N+](\[O-])N2CCN(c3ncccn3)CC2)c([N+](=O)[O-])c1	-25.4%
CC1(C)CC(=O)N(CCCCN2CCN(c3ncccn3)CC2)C(=O)C1	-6.1%
Cn1sc(=O)n(Cc2ccccc2)c1=O	6.24µM*	CHIKV nsP2 cell=u;NSP2 full ctr=11.6µM*;Furin counter=u;nsP2 NS23 pep=9.19µM*;Papain counter=-4.3%;nsP2pro confirm=4µM*;HCV NS3 counter=i
Cc1ccc2nc(NC(=O)c3cccn(Cc4ccccc4F)c3=O)sc2c1	-13.5%
COc1ccc2[nH]cc(CCNC(=O)Nc3ccc(F)cc3)c2c1	9.0%
Cc1ccnc(NC(=S)N2CCc3cccc(C(F)(F)F)c3C2)c1	i
COc1ccc(-c2ccc(CN3CC(C)(NC(C)=O)C3)s2)cn1	i
Cc1ncc(CO)c(C=O)c1O	-0.3%
Fc1cc(Nc2nc(-c3ccncc3)nc3ccccc23)ccc1-c1cccc(C(F)(F)F)c1	2.0%
Cc1ccc(OCCC2CCN(C(=O)c3cc(CN4CCOCC4)on3)C2)cc1 (stereo not drawn)	2.5%
COC(=O)C1=CO[C@@H](O[C@@H]2O[C@H](CO)[C@@H](O)[C@H](O)[C@H]2O)[C@H]2[C@@H]1C=C[C@]21C=C([C@H](C)OC(=O)/C=C/c2ccc(O)cc2)C(=O)O1	1.65µM*	CHIKV nsP2 cell=-29.1%[17.6 µM];NSP2 full ctr=3.43µM*;Furin counter=-3.1%[17.3 µM];nsP2 NS23 pep=u;Papain counter=-10.3%[17.2 µM];nsP2pro confirm=1.33µM*;HCV NS3 counter=u
CC(=O)O[C@H]1C[C@@H](O)C(C)(C)C2C[C@@H](OC(C)=O)[C@]3(C)C(CC[C@@]4(C)[C@H](c5ccoc5)OC(=O)[C@H]5O[C@]543)[C@]21C (stereo partly drawn)	-25.0%[10 µM]
CCOC(=O)c1cccc(NC(=O)CCSCCc2ccccn2)c1	-13.7%
FC1(F)C[C@@H](c2nc(C3CC3)no2)N(Cc2ccco2)C1	-10.7%
COC(=O)C1=C(C)NC(C)=C(C(=O)OCCc2ccc(N3CCN(C(c4ccccc4)c4ccccc4)CC3)cc2)C1c1cccc([N+](=O)[O-])c1 (stereo not drawn)	1.2%
CC(C)(O)CNc1ncc(-c2ccnc(Nc3ccnc(Cl)c3)n2)c(CC2CC2)n1	11.5%
CCN1Cc2ccccc2N(CC(O)Cc2ccccc2)CCC1=O (stereo not drawn)	-16.6%
